Assay outcomes from PubChem BioAssay.
Only some compounds are listed: those with a hit (about 3.5% of all), similar ones and a draw of the others.
FBW7 activator – human FBW7 E3 ligase activation, primary screen. Q969H0. AlphaScreen FBW7–phospho-cyclin E peptide binding, activator screen. normalized activity (activation), % at 26.1 µM. hit rate 0.13% among 650,000; in the data active = normalized activity above about 1.9%;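 also: purified mutant Fbw7 with reduced substrate affinity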
Target sequence (Q969H0 whole entry, looked up): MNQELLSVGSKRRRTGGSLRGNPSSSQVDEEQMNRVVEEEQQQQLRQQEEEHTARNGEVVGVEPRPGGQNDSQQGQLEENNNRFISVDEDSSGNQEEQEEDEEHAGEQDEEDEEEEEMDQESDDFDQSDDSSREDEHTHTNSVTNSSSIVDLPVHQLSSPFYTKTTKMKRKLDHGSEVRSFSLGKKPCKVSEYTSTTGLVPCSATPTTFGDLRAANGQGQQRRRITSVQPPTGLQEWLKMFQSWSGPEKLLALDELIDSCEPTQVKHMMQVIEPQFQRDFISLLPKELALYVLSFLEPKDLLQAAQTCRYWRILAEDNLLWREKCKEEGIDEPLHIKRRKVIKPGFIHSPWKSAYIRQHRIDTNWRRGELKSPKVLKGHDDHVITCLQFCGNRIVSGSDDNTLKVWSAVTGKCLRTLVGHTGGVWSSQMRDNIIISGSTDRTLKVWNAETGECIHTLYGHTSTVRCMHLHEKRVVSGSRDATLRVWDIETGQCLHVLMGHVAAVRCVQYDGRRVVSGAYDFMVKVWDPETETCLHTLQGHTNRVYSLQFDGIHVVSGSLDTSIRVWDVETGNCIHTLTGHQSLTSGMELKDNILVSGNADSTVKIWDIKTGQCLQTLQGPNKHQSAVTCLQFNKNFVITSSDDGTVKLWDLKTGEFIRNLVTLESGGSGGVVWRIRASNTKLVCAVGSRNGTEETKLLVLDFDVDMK
MITF inh – human MITF inhibition, primary screen; O75030; AlphaScreen MITF homodimerization, bead proximity signal; inhibition, % at 2.6 µM; hit rate 0.91% among 650,000; AID 1259374; in the data active = inhibition above about 50%;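 also: 0% = vehicle wells with protein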
TEAD-YAP inh – TEAD-YAP interaction inhibition. hit rate 1.4% among 640,000. AID 1259422. inhibition, % at 9.12 µM. HEK-TIYL cells, TEAD-Gal4/YAP UAS-luciferase luminescence; in the data active = inhibition above about 32%;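 also: 0% = median of test compound wells and 100% = reference inhibitor wells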
GPR151 activ – activates the human receptor GPR151. activation, % at 11.2 µM. PathHunter beta-arrestin GPR151 cells, luminescence. hit rate 1% among 650,000. AID 1508602; in the data active = activation above about 4.9%;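 also: 0% = median of compound wells and 100% = cells with positive control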
MITF confirm – confirmation of human MITF inhibitors; shares compounds with MITF inh; AlphaScreen MITF homodimerization, biotin/His-MITF beads; inhibition, % at 2.6 µM; hit rate 16% among 4,700; AID 1259372;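 active = inhibition above a cutoff derived from the DMSO control wells, cut at about 28% in these data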;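 also: 0% = MITF dimer wells with DMSO only; inhibitors lower the bead chemiluminescence by keeping MITF from dimerizing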
AS interf ctr – optically interferes with AlphaScreen signal | shares compounds with MITF inh | LysRS AlphaScreen counterscreen, signal interference, triplicate | inhibition, % at 2.6 µM | hit rate 7.6% among 4,700 | AID 1259376;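 active = inhibition above a cutoff derived from the DMSO control wells, cut at about 30% in these data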
* = called active by the depositor.

`CCN(CC)CCCOc1ccccc1[N+](=O)[O-]` gave FBW7 activator 0, MITF inh 5, TEAD-YAP inh -12 and GPR151 activ 0.
For CC(C(=O)N1CCCC1)N1CCN(C(c2ccccc2)c2ccccc2)CC1 (centres undefined) the results were FBW7 activator 0, MITF inh 85*, TEAD-YAP inh 1, GPR151 activ -2, MITF confirm 5 and AS interf ctr 15.
For COc1ccc(-c2ccc(C(=O)NCCc3ccccn3)c(NCC3CC3)n2)cc1 the results were FBW7 activator 0, MITF inh 4, TEAD-YAP inh -1 and GPR151 activ 0.
For Cc1cc(O)ccc1NC(=O)c1ccccc1 the results were FBW7 activator 0, MITF inh -8, TEAD-YAP inh 3 and GPR151 activ -1.
Cc1cnc(Nc2ccc(-n3ccnc3)cc2)nc1Nc1ccccc1 was read as FBW7 activator 0, MITF inh 52*, TEAD-YAP inh 37*, GPR151 activ 2, MITF confirm -13 and AS interf ctr -1.
Screening CC(C)n1c(/C=C(/C(=O)Oc2ccc(F)cc2)c2ccc(F)cc2)nc2ccccc21 returned FBW7 activator 0, MITF inh 1, TEAD-YAP inh 7 and GPR151 activ 0.
CC(C)(C)C(=O)NCCNc1ccc(Cl)cc1[N+](=O)[O-] was read as FBW7 activator 0, MITF inh 87*, TEAD-YAP inh -1, GPR151 activ 3, MITF confirm -4 and AS interf ctr -3.
`CCN1CCN(CCOc2cc(C)ccc2C(C)C)CC1` gave FBW7 activator 0, MITF inh 52*, TEAD-YAP inh -3, GPR151 activ -2, MITF confirm -7 and AS interf ctr -2.
For COc1ccc(N(C(=O)COc2ccc(Br)cc2)S(=O)(=O)c2ccc(C)cc2)cc1 the results were FBW7 activator 1, MITF inh 62*, TEAD-YAP inh -13, GPR151 activ 0, MITF confirm -2 and AS interf ctr 12.
Cc1csc2ncc(C(=O)NCCCO)c(=O)n12 was read as FBW7 activator 0, MITF inh -6, TEAD-YAP inh 11 and GPR151 activ -1.
COc1ccccc1C(=O)Nc1ccc(C)cc1[N+](=O)[O-] was read as FBW7 activator 0, MITF inh 14, TEAD-YAP inh -15 and GPR151 activ -1.
Screening OCCN(Cc1ccccc1)Cc1ccccc1F returned FBW7 activator 1, MITF inh 61*, TEAD-YAP inh 6, GPR151 activ -1, MITF confirm -3 and AS interf ctr -9.
For CCOCCCN=Cc1c(O)[nH]c2ccccc12 the results were FBW7 activator 0, MITF inh 1, TEAD-YAP inh 4 and GPR151 activ 0.
`COc1ccc(OC)c(CNc2cccc(C)c2)c1` gave FBW7 activator 0, MITF inh 64*, TEAD-YAP inh 5, GPR151 activ 2, MITF confirm 15 and AS interf ctr 22.
`NNC(=O)C(=O)NNc1ccccn1` gave FBW7 activator 0, MITF inh 70*, TEAD-YAP inh -3, GPR151 activ 2, MITF confirm 74* and AS interf ctr 101*.
Screening O=[N+]([O-])c1ccc(CN2CCC(N3CCN(c4ccccc4)CC3)CC2)cc1 returned FBW7 activator 1, MITF inh 78*, TEAD-YAP inh 17, GPR151 activ -2, MITF confirm 4 and AS interf ctr 5.
COc1ccccc1NC(=O)C1=C(C)Nc2nc(-c3ccccc3)nn2C1c1cccnc1 (centres undefined) was read as FBW7 activator 0, MITF inh 17, TEAD-YAP inh -5 and GPR151 activ 0.
Screening COc1ccc(Nc2c3c(nc4ncnn24)CCC3)cc1 returned FBW7 activator 0, MITF inh 5, TEAD-YAP inh -1 and GPR151 activ 2.
Screening C=CCOc1ccc(/C=N/NC(=O)CSc2nc(C)cc(C)n2)cc1 returned FBW7 activator 0, MITF inh 14, TEAD-YAP inh 11 and GPR151 activ 3.
`C=CCc1cccc(C)c1OCCN1CCOCC1` gave FBW7 activator 0, MITF inh 86*, TEAD-YAP inh -2, GPR151 activ 0, MITF confirm 8 and AS interf ctr 6.
CN1CCN(Cc2cc([N+](=O)[O-])c(O)c3ncccc23)CC1 was read as FBW7 activator -1, MITF inh 97*, TEAD-YAP inh 2, GPR151 activ 1, MITF confirm 105* and AS interf ctr 101*.
`Cn1c(C(=O)O)ccc1S(=O)(=O)N1CCc2ccccc21` gave FBW7 activator 0, MITF inh -12, TEAD-YAP inh -8 and GPR151 activ -1.
Screening CCN(C(=O)c1ccc(N2CC3CC(C2)c2cccc(=O)n2C3)c(NC(=O)c2ccc(OC)cc2)c1)c1cccc(C)c1 (centres undefined) returned FBW7 activator 0, MITF inh 12, TEAD-YAP inh 0 and GPR151 activ 1.
O=C1Nc2c(I)cccc2C1=O was read as FBW7 activator 0, MITF inh 11, TEAD-YAP inh 6 and GPR151 activ -1.
For COc1ccc(CCNc2nc(Nc3ccc(C(F)(F)F)cc3)nc3c2ncn3-c2ccsc2)cc1 the results were FBW7 activator 0, MITF inh 4, TEAD-YAP inh 11 and GPR151 activ 1.
Cc1cnc(-c2ccc(C(=O)N3CCN(C)CC3)cc2)nc1NCCOc1ccccc1 was read as FBW7 activator 0, MITF inh 0, TEAD-YAP inh 7 and GPR151 activ -1.
c1ccc(N2CCN(C3CCN(Cc4ccncc4)CC3)CC2)cc1 was read as FBW7 activator 0, MITF inh 75*, TEAD-YAP inh 9, GPR151 activ 0, MITF confirm 10 and AS interf ctr 17.
For COc1ccc(OC)c(S(=O)(=O)Oc2c(C)cccc2C)c1 the results were FBW7 activator 0, MITF inh -5, TEAD-YAP inh -3 and GPR151 activ 3.
`Cc1sc(NC(=O)c2ccc(Cl)s2)c(C(N)=O)c1C` gave FBW7 activator 0, MITF inh -6, TEAD-YAP inh -61 and GPR151 activ -1.
For CC(=O)c1cccc(N2C(=O)c3ccc(C(=O)OCC(=O)c4ccc([N+](=O)[O-])cc4)cc3C2=O)c1 the results were FBW7 activator 0, MITF inh 60*, TEAD-YAP inh -3, GPR151 activ 1, MITF confirm 21 and AS interf ctr 26.
`N#Cc1c(N)nc(SCC(N)=O)c(C#N)c1-c1ccccc1Cl` gave FBW7 activator 0, MITF inh 85*, TEAD-YAP inh -12, GPR151 activ 2, MITF confirm 3 and AS interf ctr 5.
`O=C(Nc1ccccc1)c1ccc2nc(-c3cccs3)sc2c1` gave FBW7 activator 0, MITF inh 2, TEAD-YAP inh -59 and GPR151 activ -4.
